Where a chain is given by its changes, count along the chain named. Over roughly 16,000 sequences, “ka relative to ugcaugu” has its median near 0.096; the highest 2% begin near 0.35. Shown is part of a subset that was picked to be rich in the highest values.

B1: CUUACUC (DNA:RNA)
RNA: GGGAGACCGGAAUUCAGAUUGUCCCUUACUCUUAAAUCCCGUCGUAGCCACCA
DNA 1: CAATCTGAATTCCGGTCTCCC
DNA 2: TGGTGGCTACGACGGGATT
B2: AACUUUU (DNA:RNA)
RNA: B1 RNA with C25A, U26A, U27C, A28U, C29U, C31U
DNA 1: CAATCTGAATTCCGGTCTCCC
DNA 2: TGGTGGCTACGACGGGATT
B3: AGUUUGA (DNA:RNA)
RNA: B1 RNA with C25A, U26G, A28U, C29U, U30G, C31A
DNA 1: CAATCTGAATTCCGGTCTCCC
DNA 2: TGGTGGCTACGACGGGATT
B4: UCUACAC (DNA:RNA)
RNA: B1 RNA with C25U, U26C, U30A
DNA 1: CAATCTGAATTCCGGTCTCCC
DNA 2: TGGTGGCTACGACGGGATT
B5: CAUCGCC (DNA:RNA)
RNA: B1 RNA with U26A, A28C, C29G, U30C
DNA 1: CAATCTGAATTCCGGTCTCCC
DNA 2: TGGTGGCTACGACGGGATT
B6: UACCUUG (DNA:RNA)
RNA: B1 RNA with C25U, U26A, U27C, A28C, C29U, C31G
DNA 1: CAATCTGAATTCCGGTCTCCC
DNA 2: TGGTGGCTACGACGGGATT
B7: UUUAACG (DNA:RNA)
RNA: B1 RNA with C25U, C29A, U30C, C31G
DNA 1: CAATCTGAATTCCGGTCTCCC
DNA 2: TGGTGGCTACGACGGGATT
B8: GGUCAAC (DNA:RNA)
RNA: B1 RNA with C25G, U26G, A28C, C29A, U30A
DNA 1: CAATCTGAATTCCGGTCTCCC
DNA 2: TGGTGGCTACGACGGGATT
B9: AUAUCUA (DNA:RNA)
RNA: B1 RNA with C25A, U27A, A28U, C31A
DNA 1: CAATCTGAATTCCGGTCTCCC
DNA 2: TGGTGGCTACGACGGGATT
B10: GGGGGUA (DNA:RNA)
RNA: B1 RNA with C25G, U26G, U27G, A28G, C29G, C31A
DNA 1: CAATCTGAATTCCGGTCTCCC
DNA 2: TGGTGGCTACGACGGGATT
B11: UAGUAUC (DNA:RNA)
RNA: B1 RNA with C25U, U26A, U27G, A28U, C29A
DNA 1: CAATCTGAATTCCGGTCTCCC
DNA 2: TGGTGGCTACGACGGGATT
B12: GUAUGUU (DNA:RNA)
RNA: B1 RNA with C25G, U27A, A28U, C29G, C31U
DNA 1: CAATCTGAATTCCGGTCTCCC
DNA 2: TGGTGGCTACGACGGGATT
B13: GUUAUGU (DNA:RNA)
RNA: B1 RNA with C25G, C29U, U30G, C31U
DNA 1: CAATCTGAATTCCGGTCTCCC
DNA 2: TGGTGGCTACGACGGGATT
B14: CCGUAUG (DNA:RNA)
RNA: B1 RNA with U26C, U27G, A28U, C29A, C31G
DNA 1: CAATCTGAATTCCGGTCTCCC
DNA 2: TGGTGGCTACGACGGGATT
B15: UAGUAAA (DNA:RNA)
RNA: GGGAGACCGGAAUUCAGAUUGUCCUAGUAAAUUAAAUCCCGUCGUAGCCACCA
DNA 1: CAATCTGAATTCCGGTCTCCC
DNA 2: TGGTGGCTACGACGGGATT
B16: GUUUAUG (DNA:RNA)
RNA: B1 RNA with C25G, A28U, C29A, C31G
DNA 1: CAATCTGAATTCCGGTCTCCC
DNA 2: TGGTGGCTACGACGGGATT
B17: CCCUAUG (DNA:RNA)
RNA: B1 RNA with U26C, U27C, A28U, C29A, C31G
DNA 1: CAATCTGAATTCCGGTCTCCC
DNA 2: TGGTGGCTACGACGGGATT
B18: UAGUAUG (DNA:RNA)
RNA: B15 RNA with A30U, A31G
DNA 1: CAATCTGAATTCCGGTCTCCC
DNA 2: TGGTGGCTACGACGGGATT
B19: GGGUAUG (DNA:RNA)
RNA: B15 RNA with U25G, A26G, A30U, A31G
DNA 1: CAATCTGAATTCCGGTCTCCC
DNA 2: TGGTGGCTACGACGGGATT
B20: GGGUAGA (DNA:RNA)
RNA: B15 RNA with U25G, A26G, A30G
DNA 1: CAATCTGAATTCCGGTCTCCC
DNA 2: TGGTGGCTACGACGGGATT
B21: CCAUAUG (DNA:RNA)
RNA: B1 RNA with U26C, U27A, A28U, C29A, C31G
DNA 1: CAATCTGAATTCCGGTCTCCC
DNA 2: TGGTGGCTACGACGGGATT
B22: UAUCAUA (DNA:RNA)
RNA: B15 RNA with G27U, U28C, A30U
DNA 1: CAATCTGAATTCCGGTCTCCC
DNA 2: TGGTGGCTACGACGGGATT
B23: GAAGCUA (DNA:RNA)
RNA: B1 RNA with C25G, U26A, U27A, A28G, C31A
DNA 1: CAATCTGAATTCCGGTCTCCC
DNA 2: TGGTGGCTACGACGGGATT
B24: CAGCUCU (DNA:RNA)
RNA: B15 RNA with U25C, U28C, A29U, A30C, A31U
DNA 1: CAATCTGAATTCCGGTCTCCC
DNA 2: TGGTGGCTACGACGGGATT
B25: GUAUCAG (DNA:RNA)
RNA: B1 RNA with C25G, U27A, A28U, U30A, C31G
DNA 1: CAATCTGAATTCCGGTCTCCC
DNA 2: TGGTGGCTACGACGGGATT
B26: AGUCGCC (DNA:RNA)
RNA: B1 RNA with C25A, U26G, A28C, C29G, U30C
DNA 1: CAATCTGAATTCCGGTCTCCC
DNA 2: TGGTGGCTACGACGGGATT
B27: UCGGAGC (DNA:RNA)
RNA: B15 RNA with A26C, U28G, A30G, A31C
DNA 1: CAATCTGAATTCCGGTCTCCC
DNA 2: TGGTGGCTACGACGGGATT
B28: AACUUUG (DNA:RNA)
RNA: B15 RNA with U25A, G27C, A29U, A30U, A31G
DNA 1: CAATCTGAATTCCGGTCTCCC
DNA 2: TGGTGGCTACGACGGGATT
B29: AGGUAUG (DNA:RNA)
RNA: B15 RNA with U25A, A26G, A30U, A31G
DNA 1: CAATCTGAATTCCGGTCTCCC
DNA 2: TGGTGGCTACGACGGGATT
B30: CGGUAUG (DNA:RNA)
RNA: B15 RNA with U25C, A26G, A30U, A31G
DNA 1: CAATCTGAATTCCGGTCTCCC
DNA 2: TGGTGGCTACGACGGGATT
B31: AGGUAUC (DNA:RNA)
RNA: B15 RNA with U25A, A26G, A30U, A31C
DNA 1: CAATCTGAATTCCGGTCTCCC
DNA 2: TGGTGGCTACGACGGGATT
B32: AGGUAGC (DNA:RNA)
RNA: B15 RNA with U25A, A26G, A30G, A31C
DNA 1: CAATCTGAATTCCGGTCTCCC
DNA 2: TGGTGGCTACGACGGGATT
B33: AAGUAUC (DNA:RNA)
RNA: B15 RNA with U25A, A30U, A31C
DNA 1: CAATCTGAATTCCGGTCTCCC
DNA 2: TGGTGGCTACGACGGGATT
B34: CUUAUGU (DNA:RNA)
RNA: B1 RNA with C29U, U30G, C31U
DNA 1: CAATCTGAATTCCGGTCTCCC
DNA 2: TGGTGGCTACGACGGGATT
B35: CAUAUGU (DNA:RNA)
RNA: B1 RNA with U26A, C29U, U30G, C31U
DNA 1: CAATCTGAATTCCGGTCTCCC
DNA 2: TGGTGGCTACGACGGGATT
B36: CGUAUGU (DNA:RNA)
RNA: B1 RNA with U26G, C29U, U30G, C31U
DNA 1: CAATCTGAATTCCGGTCTCCC
DNA 2: TGGTGGCTACGACGGGATT
B37: GGUAUCG (DNA:RNA)
RNA: B1 RNA with C25G, U26G, C29U, U30C, C31G
DNA 1: CAATCTGAATTCCGGTCTCCC
DNA 2: TGGTGGCTACGACGGGATT
B38: AAGUAUG (DNA:RNA)
RNA: B15 RNA with U25A, A30U, A31G
DNA 1: CAATCTGAATTCCGGTCTCCC
DNA 2: TGGTGGCTACGACGGGATT
B39: CCCGGUA (DNA:RNA)
RNA: B1 RNA with U26C, U27C, A28G, C29G, C31A
DNA 1: CAATCTGAATTCCGGTCTCCC
DNA 2: TGGTGGCTACGACGGGATT
B40: AAGUAAA (DNA:RNA)
RNA: B15 RNA with U25A
DNA 1: CAATCTGAATTCCGGTCTCCC
DNA 2: TGGTGGCTACGACGGGATT

The target in this test is T1, RBFOX1 RRM RbFoxmut (Fox-RRM*) (Homo sapiens, UniProt Q9NWB1 109-208, R118D;E147R;N151S;E152T).
T1 sequence: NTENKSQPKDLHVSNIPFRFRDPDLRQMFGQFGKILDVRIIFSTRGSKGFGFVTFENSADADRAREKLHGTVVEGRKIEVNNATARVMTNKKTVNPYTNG
As to the kind of experiment: EMSA; HiTS-Eq, 1 nM pool, 10 min; buffer printed only for the single-RNA assays: 10 mM Tris pH 7.5, 150 mM NaCl, 3.4 mM EDTA, 0.001% NP-40, 30 C. To be noted: tags: His6 N-terminal (pET28a); label: 5' 32P. The gist of the method:
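A pool of RNA with 7 randomized nucleotides, 5′-radiolabelled and with DNA-annealed flanks, was equilibrated at 1 nM for 10 min in 50 µL with purified RbFox RRM, wild type or mutant, across increasing protein concentrations. Free RNA was separated by 8% native PAGE, excised, reverse-transcribed, barcoded by PCR and sequenced. Relative association constants were obtained from read-count changes of each RNA species versus the control reaction and normalised to the cognate motif.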
For the molecule B1, the binding signal was 0.0513 KA relative to UGCAUGU.

For B2, the binding signal is 0.0643 KA relative to UGCAUGU.

B3: the binding signal is 0.169 KA relative to UGCAUGU.

For B4, the binding signal was 0.0553 KA relative to UGCAUGU.

In the case of B5, the binding signal is 0.125 KA relative to UGCAUGU.

For B6, the binding signal is 0.1 KA relative to UGCAUGU.

For the molecule B7, the binding signal was 0.112 KA relative to UGCAUGU.

B8: the binding signal was 0.052 KA relative to UGCAUGU.

Turning to B9, the binding signal was 0.124 KA relative to UGCAUGU.

B10: the binding signal was 0.137 KA relative to UGCAUGU.

As to B11, the binding signal is 0.183 KA relative to UGCAUGU.

Consider B12, for which the binding signal was 0.497 KA relative to UGCAUGU.

On to B13, for which the binding signal is 0.268 KA relative to UGCAUGU.

In the case of B14, the binding signal was 0.534 KA relative to UGCAUGU.

B15: the binding signal is 0.117 KA relative to UGCAUGU.

As for B16, the binding signal was 0.172 KA relative to UGCAUGU.

On to B17, for which the binding signal is 0.101 KA relative to UGCAUGU.

Consider B18, for which the binding signal was 0.674 KA relative to UGCAUGU.

As to B19, the binding signal was 0.93 KA relative to UGCAUGU.

Turning to B20, the binding signal is 0.134 KA relative to UGCAUGU.

Consider B21, for which the binding signal is 0.123 KA relative to UGCAUGU.

For the molecule B22, the binding signal is 0.0784 KA relative to UGCAUGU.

As to B23, the binding signal is 0.0968 KA relative to UGCAUGU.

With B24, the binding signal was 0.0953 KA relative to UGCAUGU.

Take B25: the binding signal is 0.229 KA relative to UGCAUGU.

For the molecule B26, the binding signal was 0.0636 KA relative to UGCAUGU.

On to B27, for which the binding signal was 0.0837 KA relative to UGCAUGU.

Regarding B28, the binding signal was 0.0853 KA relative to UGCAUGU.

For the molecule B29, the binding signal was 1.01 KA relative to UGCAUGU.

Take B30: the binding signal was 0.885 KA relative to UGCAUGU.

With B31, the binding signal was 0.191 KA relative to UGCAUGU.

On to B32, for which the binding signal is 0.114 KA relative to UGCAUGU.

As for B33, the binding signal was 0.151 KA relative to UGCAUGU.

As for B34, the binding signal is 0.158 KA relative to UGCAUGU.

For B35, the binding signal is 0.149 KA relative to UGCAUGU.

For B36, the binding signal was 0.554 KA relative to UGCAUGU.

On to B37, for which the binding signal was 0.348 KA relative to UGCAUGU.

In the case of B38, the binding signal was 0.498 KA relative to UGCAUGU.

B39: the binding signal is 0.111 KA relative to UGCAUGU.

Turning to B40, the binding signal is 0.124 KA relative to UGCAUGU.

For the origin of these results see paper PMC9911399, “Two distinct binding modes provide the RNA-binding protein RbFox with extraordinary sequence specificity”.
